VP16 counter – counter-screen for ROR gamma inhibitors: Gal4-VP16 reporter; Drosophila S2 Gal4-VP16 UAS-luciferase, luminescence, 20 h; Potency, µM (highest dose often 53.6 µM), without a hit: at the top dose activity, negative = inhibition, most hits filed as inhibitors; 3.5% of 310,000 active;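 also: Gal4-VP16 expression switched on by copper sulfate through the metallothionein promoter; potency is read from the fitted curve at half-maximal effect; % is scaled to controls: 0 for no effect and ±100 for the full control effect; nearly all actives have a fitted effect of over 50% in size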
MCF10A rerep – DNA re-replication induction in MCF 10a cells; MCF 10A DNA re-replication, Hoechst nuclear intensity, 48 h; Potency, µM (doses to about 46.1 µM), without a hit: top-dose activity, positive = re-replication, usual class: activators; 2.9% of 350,000 active; AID 624296; also: potency is read from the fitted curve at half-maximal effect; % of control where 0% means no effect; nearly all actives have a fitted effect of over 50% in size
RORgamma inh – inhibitors of mouse ROR gamma transcriptional activity; 5.4% of 310,000 active; Potency, µM (highest dose often 53.6 µM), for the others: at the top dose activity change, negative = inhibition, usual class: inhibitors; Drosophila S2 Gal4-RORgamma UAS-luciferase reporter, 20 h; also: potency is read from the fitted curve at half-maximal effect; % is scaled to controls: 0 for no effect and ±100 for the full control effect; nearly all actives have a fitted effect of over 60% in size
Target sequence (P51450 whole entry, looked up, the tested form may be a part): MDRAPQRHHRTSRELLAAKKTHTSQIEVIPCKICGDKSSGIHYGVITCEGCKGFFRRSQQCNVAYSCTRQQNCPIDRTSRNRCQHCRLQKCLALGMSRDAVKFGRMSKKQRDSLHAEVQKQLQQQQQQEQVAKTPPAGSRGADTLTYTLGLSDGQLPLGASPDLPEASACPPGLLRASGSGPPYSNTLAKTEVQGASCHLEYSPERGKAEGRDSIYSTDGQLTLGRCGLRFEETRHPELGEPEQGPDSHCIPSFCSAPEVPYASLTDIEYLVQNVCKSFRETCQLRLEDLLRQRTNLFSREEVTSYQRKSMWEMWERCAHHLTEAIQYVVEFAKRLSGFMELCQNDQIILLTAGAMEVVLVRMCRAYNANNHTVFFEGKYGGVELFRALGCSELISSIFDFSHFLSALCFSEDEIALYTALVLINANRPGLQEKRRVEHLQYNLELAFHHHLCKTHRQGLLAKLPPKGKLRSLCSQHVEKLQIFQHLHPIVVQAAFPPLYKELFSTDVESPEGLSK
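Using a luciferase readout, inhibitors were identified by reduced reporter activity in Drosophila cells coexpressing a copper-inducible Gal4–ROR gamma fusion and UAS-driven Photinus luciferase, incubated 20 hr after 700 uM copper sulfate.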
SW480 rerep – induces DNA re-replication in SW480 colon adenocarcinoma cells; AID 624297; SW480 DNA re-replication, Hoechst DNA content imaging, 48 h; Potency, µM (titrated, usually from 46.1 µM), for the others: top-dose re-replication activation, hits mostly activators; 1.8% of 340,000 active; also: potency is read from the fitted curve at half-maximal effect; % of control where 0% means no effect; nearly all actives have a fitted effect of over 55% in size
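Quantitative HTS format with DMSO vehicle controls; 48 hr drug incubation at 37 C, then 40 min Hoechst staining and scanning imager measurement at 405 nm excitation.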
IL1B secr inh – blocks inflammasome-driven IL-1 beta release. THP-1 LPS/ATP IL-1B secretion, AlphaLISA, 16 h; hits give low values. activity change, % at 57.5 µM. 4.7% of 360,000 active; in the data active = activity change below about -50%; inconclusive = mostly about -30% to -49%; also: % is scaled to controls: 0 for no effect and ±100 for the full control effect
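THP-1 cells pretreated 1 hr with compounds (up to 57.5 uM final), then stimulated with LPS (250 ng/mL final) plus ATP (1.25 mM final); secreted IL-1B measured by AlphaLISA after 16 hr, decreased signal indicating inhibition.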
* = called active by the depositor; u = inconclusive; x = not tested or not shown; [ ] = remark or other dose. Sampled rows, rich in hits. Any-hit rate of the full collection: about 11%. Unless noted, calls follow the shape of the dose curve; as a rule, active = well fitted curve in the direction sought with a large enough effect; inconclusive = small, poorly fitted or top-dose-only effect, or another doubt; inactive = no such curve, though single readings can be large; an effect the other way counts as inactive or inconclusive.

SMILES | VP16 counter | MCF10A rerep | RORgamma inh | SW480 rerep | IL1B secr inh
CCCCCc1cc(=O)[nH]c(=S)[nH]1 | 4% | 0% | 3% | -3% | 21
CCN(c1ccccc1)S(=O)(=O)c1ccc(C(=O)N(CCCN(C)C)c2nc3c(C)cccc3s2)cc1 | u | u | u | u | -71*
COc1cc(OC)cc(C(=O)NCCNC(=O)c2ccccc2)c1 | 4% | -5% | 17% | 2% | 16
CCCCNC(=O)C[C@@H]1C[C@@]2(C(=O)OC)CCCCC=C2N(Cc2ccc3c(c2)OCO3)C1=O | x | x | x | x | -61*
Cc1ccc(CC(=O)Nc2ccccc2-c2ccccc2)cc1C | 1% | 9.2µM* | 0% | 3% | 7
Cc1c(N/N=C(\C#N)C(=O)c2ccc(Cl)cc2)c(=O)n(-c2ccccc2)n1C | 3.5µM* | 2.9µM* | 7.1µM* | 9.2µM* | 36
O=C(Nc1ccccc1)C(=O)Nc1ccccn1 | 5µM* | -2% | 2.2µM* | -3% | 11
COc1cc(OC)cc(C(=O)NC(=S)N(Cc2ccccc2)C(C)C)c1 | 0.89µM* | 7% | 0.5µM* | 8% | 4
Cc1ccc(NC(=S)N(CCN(C)C)Cc2cc3cc(C)ccc3[nH]c2=O)cc1 | 3% | 8% | 5% | -4% | -68*
Cc1cccc2sc(NNC(=O)c3ccc(S(=O)(=O)N4CC(C)CC(C)C4)cc3)nc12 (stereo not given) | 1.4µM* | u | 0.71µM* | 9.2µM* | 122
O=C(Nc1ccccc1)OCc1cnc(Cl)s1 | 6% | 0% | 36% | 2% | -8
O=C(N/N=C/c1cccs1)c1ccc2nc[nH]c2c1 | -4% | -2% | 13% | 1% | -5
CCCCNC(=O)C[C@@H]1C[C@@]2(C(=O)OCC)CCCC=C2N(CCc2ccc(OC)c(OC)c2)C1=O | x | x | x | x | 4
Cc1cc(Cl)ccc1OC(C)C(=O)Nc1ccccc1N1CCOCC1 (stereo not given) | u | u | u | 9% | -58*
CCCCN(CC)CCNC(=O)c1cc2c(-c3ccc(Cl)cc3)nn(C)c2s1 | -11% | 18µM* | -30% | u | -97*
OC(CNCCc1ccc(Cl)cc1)COc1ccc2ccccc2c1 (stereo not given) | u | u | u | -3% | -106*
NS(=O)(=O)c1ccc(NC(=O)COC(=O)c2ccc([N+](=O)[O-])s2)cc1 | 8% | 4% | 5% | 16µM* | 58
CN(Cc1nc(-c2ccc(Cl)cc2)no1)C(=O)CCN1C(=O)[C@H]2CC=CC[C@H]2C1=O | 1% | 6% | 14% | u | -13
CCOc1cccc(-c2c(C(=O)N/N=C/c3ccc(C)s3)nnn2-c2nonc2N)c1 | 4µM* | 2% | 2.5µM* | -9% | 15
CCOc1ccc(CN2CCN(C(=O)c3ccccc3)CC2)cc1 | 6% | u | 8% | 0%[9.22 µM] | -20
O=C(O)CCC/C=C\C[C@H]1C(=O)C[C@@H](O)[C@@H]1/C=C/[C@@H](O)CCc1ccccc1 | -2% | x | -1% | x | x
CC(NC(=O)C1CCN(C(=O)c2cccs2)CC1)c1ccc(S(N)(=O)=O)cc1 (stereo not given) | x | 0% | x | -17% | 9
O=C(Oc1c(CN2CCOCC2)cc(Cl)c2cccnc12)c1ccccc1F | 2.2µM* | 18µM* | 1.1µM* | 6.5µM* | 32
CC(C)Oc1ccc(C(=O)/C(=C\c2cccs2)c2nc3ccccc3o2)cc1 | -15% | 22% | -37% | -696% | -67*
Cc1cccc(CN2CC34CCC(CC3S2(=O)=O)O4)c1 (stereo not given) | -5% | x | 25% | x | x
SMILES | VP16 counter | MCF10A rerep | RORgamma inh | SW480 rerep | IL1B secr inh
COc1cc2c(cc1OC)C(c1ccc(C)cc1)NC(=O)C2 (stereo not given) | 6% | 6% | -22% | u | -61*
N#Cc1ccc(NC(=O)COC(=O)c2cccc(S(=O)(=O)N3CCCC3)c2)cc1 | x | x | x | x | -16
COc1ccc(-c2nnc3n2N=C(c2ccccc2OC)CS3)cc1 | 0% | x | u | x | x
CCOC(=O)CN(Cc1cc(OC)cc(N(C)C)c1OC)C(=O)C1CC(CO[Si](C)(C)C(C)(C)C)=CN1C(=O)OC(C)(C)C (stereo not given) | -19% | x | 27% | x | x
Cc1ccccc1C(OCCN(C(C)C)C(C)C)c1ccccc1 (stereo not given) | -1% | -1% | -20% | -2% | -53*
CCOC(=O)c1c(C)[nH]c(C(=O)OCC(=O)Nc2cccnc2Cl)c1C | x | 4% | x | 1% | -7
CC(C)C[C@@H]1COc2cccc(N3CCSCC3)c2S(=O)(=O)N1 | x | x | x | x | 15
c1cc(-c2ccc(CN3CCOCC3)cc2)n2ccnc2c1 | x | x | x | x | 11
Cc1c(CCOC(=O)c2cc([N+](=O)[O-])cc([N+](=O)[O-])c2)sc[n+]1CC(=O)c1ccccc1 | u | 1% | -27% | -25% | 7
COCC(=O)N1CCC2(CCCN(c3cccc(-c4ccccc4)c3)C2)CC1 | 9% | x | -4% | x | x
c1ccc(Nc2c3c(nc4ncnn24)CCC3)cc1 | -26% | 16% | -53% | -12% | 6
c1ccc(C2=NN(c3ccccc3)C(c3ccco3)C2)cc1 (stereo not given) | -17% | u | -3% | u | -2
CCOC(=O)C(CCCOc1ccc(C(C)CC)cc1)C(=O)OCC (stereo not given) | u | u | 2.8µM* | 7% | 23
CC(C)OC(=O)n1c(=S)oc2ccccc21 | u | 4.6µM* | 1% | u | 6
O=C(NCCCN1CCOCC1)c1ccc2c(c1)N(Cc1c(F)cccc1Cl)C(=O)c1ccccc1S2 | -12% | u | u | 17% | -52*
O=C(NC1CCCCCC1)c1ccc([N+](=O)[O-])s1 | x | u | x | 18µM* | -61*
Cc1ccc(-c2cnc(C(O)c3ccc(Cl)c(Cl)c3)[nH]2)cc1 (stereo not given) | x | x | x | x | -4
Cc1sc2ncn(CC(=O)NCCCN3CC(C)CC(C)C3)c(=O)c2c1S(=O)(=O)N1CC(C)CC(C)C1 (stereo not given) | -3% | -9% | -4% | -72% | 0
BrC(/C=C\c1ccccc1)=N/Nc1nc(N2CCOCC2)nc(N2CCOCC2)n1 | -10% | 10µM* | -29% | u | -6
Cc1cccc(OCc2nnc(SCC(=O)Nc3ccc(N4CCOCC4)cc3)o2)c1 | -9% | 3% | -21% | -2% | 28
Cc1cccc(NC(=O)C(=O)NCCc2c[nH]c3ccccc23)c1C | -8% | 10% | 15% | 6% | -1
O=C(Nc1cccc([N+](=O)[O-])c1)Nc1cccc([N+](=O)[O-])c1 | -1% | 23% | 32% | 8% | -57*
